HEK293 tox = HEK 293 cell cytotoxicity. HEK 293 viability, ATP luminescence (CellTiter-Glo), 48-72 h. Potency, µM (titrated, usually from 115 µM), most hits filed as inhibitors. 94,000 tested, 6.6% active. AID 1345083; note: nearly all actives have a fitted effect of over 60% in size
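Pintool-delivered compounds were incubated with HEK 293 cells (250 cells/well) at 37 degree Celsius for 48 or 72 hr. ATP-dependent luminescence (CellTiter-Glo) then reported remaining viable cells.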
NIH3T3 tox = NIH 3T3 cell cytotoxicity | NIH 3T3 viability, CellTiter-Glo ATP luminescence, 48-72 h | Potency, µM (doses to about 96.7 µM), most hits filed as inhibitors | 94,000 tested, 4.3% active; note: nearly all actives have a fitted effect of over 55% in size
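Luminescent ATP readout (CellTiter-Glo, 10 min RT) after 48 or 72 hr compound exposure of NIH 3T3 cells seeded at 400 cells/well in 1536-well format; quantitative HTS.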
hNpr1 antagonist = antagonists of human natriuretic peptide receptor Npr1; 76,000 tested, 1.6% active; Potency, µM (titrated, usually from 46.3 µM), actives largely listed as inhibitors; HEK293 hNpr1 GloSensor cGMP, ANP-stimulated luminescence; P16066; calls by dose curve; note: nearly all actives have a fitted effect of over 60% in size
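HEK293 cells stably expressing human Npr1 and cGMP GloSensor pGS-40F, loaded 2 h with 2% GloSensor reagent, given compound 30 min at room temperature. Luminescence read before and 20 min after 0.1 nM hNppA.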
FLuc inh = Photinus pyralis luciferase inhibition | AID 1347043 | purified P. pyralis luciferase, luminescence, biochemical | 76,000 tested, 2.5% active | Potency, µM (series often up to 115 µM), usual class: inhibitors; note: nearly all actives have a fitted effect of over 65% in size
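Purified P. pyralis luciferase (10nM final) in 50mM Tris acetate pH 7.5, 10mM Mg acetate, 0.01% Tween-20, 0.05% BSA with 10uM D-luciferin and 10uM ATP. Compounds titrated qHTS. Luminescence imaged on CCD.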
A number is an active result; i = inactive; ? = inconclusive; nt = not tested or not shown; ! = repeats disagree. In the library only some 11% were active in any assay of this set; here they are far more common. Unless noted, calls come from the whole dose curve; as a rule, active = well fitted curve in the direction sought with a large enough effect; inconclusive = small, poorly fitted or top-dose-only effect, or another doubt; inactive = no such curve, though single readings can be large; an effect the other way counts as inactive or inconclusive.

SMILES	HEK293 tox	NIH3T3 tox	hNpr1 antagonist	FLuc inh
COc1ccc(C(=O)N2CCC(Cc3nc(-c4ccncc4)n[nH]3)CC2)cc1	i	?	nt	nt
COc1cccc(CN2Cc3nc(-c4ccc(F)cc4)ccc3OCC2=O)c1	?	79µM	i	i
O=C(NCC(=O)N1CCC(c2ccccc2)CC1)c1cccc(-c2ccc(C(F)(F)F)cc2)c1	10µM	?	nt	nt
Cc1ccccc1N(C)C1CN(C(=O)c2ccccn2)C1	79.4µM	?	nt	nt
CN(c1ccccc1)c1ccc2nnc(-c3cc(C(=O)NCc4ccncc4)ccn3)n2n1	71µM	?	i	i
CN1C(=O)[C@H](OC(N)=O)[C@@H](C(=O)Nc2ccccc2)C12CCN(C(=O)CC1CCCC1)CC2	i	?	nt	nt
COc1ccc(N2C(=O)C3(CCCCC3)C2C(=O)NCc2nc3ccccc3n2C)cc1 (stereo not drawn)	?	i	i	i
COc1ccc(CC(=O)NCc2cc(C)cc3c(C)c(C)[nH]c23)c(OC)c1	?	?	i	i
CCN1CCN(c2ccc(-c3nc(CCCc4ccccc4)no3)cn2)CC1	?	?	i	?
CN(C)C(=O)c1ccc(-c2cc(NC3CCCC3)nc3[nH]ccc23)o1	44.7µM	?	i	?
CC(C)c1ccc(CN2CC(CNc3cccnc3)C3(C2)CN(c2ccccc2)C3)cc1 (stereo not drawn)	50µM	35µM	?	i
CCC(C)NC(=O)CNC(=O)c1ccc(-c2cccc(C(F)(F)F)c2)cc1 (stereo not drawn)	35µM	i	nt	nt
Cc1ccc(-c2cn3cc(C(=O)NCc4ccccn4)nc3s2)cc1	79µM	?	nt	nt
Cc1cc(Cl)ccc1-c1ccccc1CN	?	22.4µM	nt	nt
Cc1ccc(CN2CCc3ncc(C(=O)NCCOc4ccccc4)n3CC2)o1	50.1µM	35.5µM	i	i
O=C(Nc1ccc2c(N3CCOCC3)ncnc2c1)c1ccc(Br)o1	40µM	?	i	i
C=CCOc1c(OC)ccc2c1CN(CC1CC1)C(=O)CCN2CC(O)COc1ccc(OC)cc1 (stereo not drawn)	40µM	?	nt	nt
CN(Cc1nccn1C)C(=O)c1csc2nc(-c3ccc(C(F)(F)F)cc3)cn12	40µM	?	i	40µM
COCCCNC(=O)c1ccc2c(c1)C(O)CCCCCN2CCOC (stereo not drawn)	i	i	i	i
Cc1c(F)cccc1NC(=O)Nc1cccc(-c2ccc(N3CCOCC3)nn2)c1	i	i	?	0.631µM
COc1ccc(CC(=O)N2CCC(N3C(=O)c4c(c(C)nn4-c4ccccc4)C3C(C)C)C2)cc1 (stereo not drawn)	?	39.8µM	nt	nt
O=c1c2c(n(Cc3cccnc3)n1-c1ccccc1)CN(CC1CC1)CC2	i	28µM	i	i
CC(C)NC(=O)c1ccc2oc(-c3ccncc3Cl)nc2c1	?	i	nt	nt
Cn1nc(C2CCCN(C(=O)Cc3ccccc3)C2)n(Cc2ccccc2)c1=O (stereo not drawn)	i	i	i	i
Cc1cc(CN2CCOc3c(O)cc(-c4ccccc4C)cc3C2)on1	?	?	i	i
SMILES	HEK293 tox	NIH3T3 tox	hNpr1 antagonist	FLuc inh
O=C1CCN(C(=O)c2ccco2)CCCC(c2nc(-c3ccccc3)no2)CCN1 (stereo not drawn)	i	i	i	28.2µM
O=C1CC(c2ccccc2)N(C(=O)C2CC2)CCCN(C(=O)CCCc2ccccc2)CCN1 (stereo not drawn)	i	i	i	i
CNC(=O)CCn1ncc2cc(OC3CCc4cccc(-c5cccnc5)c43)ccc21 (stereo not drawn)	100µM	?	i	i
F[C@@H]1CN(C2CCC2)C[C@@H]1OCc1nc2ccccc2o1	i	i	i	79µM
CC1(C(=O)NC2CCOCC2)CCCc2cnc(NCc3ccccc3)nc21 (stereo not drawn)	?	i	i	i
COCCNC(=O)C[C@@H]1C[C@H]2O[C@H](CNC(=O)NCCOC)[C@@H](O)[C@H]2O1	i	i	i	i
CC1=NS(=O)(=O)N(Cc2ccccc2)C=C1C(=O)OCc1noc(-c2cccc(F)c2)n1	?	?	?	i
CCCCNC(=O)c1ccc2c(c1)n(Cc1ccc(F)cc1)c(=O)c1ccnn12	?	?	i	i
Cc1ccccc1CN1CCC2(CC1)OCCN(Cc1ccccc1)C2=O	?	?	i	i
CCN(CC)C(=O)c1cccc2c1CCN2C(=O)Nc1cccc(C)c1	?	?	i	i
Cc1ccc(NC(=O)N2CCN(C(=O)N3CC4CC(C3)[C@H]3CCCC(=O)N3C4)CC2)cc1C (stereo partly drawn)	i	i	i	i
O=C1c2cnc(-c3cccc(O)c3)nc2OCCN1c1cccc(C(F)(F)F)c1	?	?	i	i
Cc1ccc(C(=O)N2CCCC3(COc4ccccc4C(=O)N3)C2)cc1 (stereo not drawn)	63µM	?	i	i
O=C1C[C@@H]2CCN(C(=O)c3ccccc3)C[C@@H]2CCN1CCN1CCNC1=O	i	i	i	i
CCN1CCN(CC(=O)NCc2ccc3[nH]c(-c4ccc(F)cc4)c(C)c3c2)CC1	18µM	22µM	i	?
CN(C)c1ccc(CN[C@H]2CC(C)(C)[C@@H]3C[C@@](C)(O)CC[C@]23CCC(=O)NCCc2c[nH]c3ccccc23)cc1	18µM	18µM	i	i
COC(=O)CNC(=O)N1c2ccccc2CC1c1nc(C2CC2)no1 (stereo not drawn)	i	i	i	i
Cn1ncc(N2CCC(NC(=O)C3CCOCC3)CC2)cc1=O	i	i	i	i
C[S+](=O)([O-])Nc1cccc(-c2cc3c(ccn3Cc3ccncc3)c(N3CCOCC3)n2)c1	i	?	i	i
O=C(Nc1ccc2c(c1)OCCO2)N1CCC(Cc2nc(-c3ccncc3)n[nH]2)CC1	i	i	i	79.4µM
C[S+](=O)([O-])c1ccc(-c2cnc3[nH]cc(CC(=O)N4CCOCC4)c3c2)cc1	i	45µM	i	i
CCN1CCCN(C(=O)c2ccoc2)CC12CCOCC2	i	i	i	i
Cn1ncc2c(C(=O)NC3CCC3)cc(-c3ccc(C(F)(F)F)cc3)nc21	40µM	35µM	nt	nt
COc1ccc(-c2nc(C(C)C)nc3c2CN([S+](=O)([O-])c2cccc(OC)c2)CC3)cc1	?	?	i	i
O=C1NC2(CCCN(C(=O)c3ccc4c(c3)OCO4)C2)COc2ccccc21 (stereo not drawn)	40µM	?	i	i
O=C(Nc1cccc(-c2ccc(N3CCOCC3)nn2)c1)Nc1ccccc1C(F)(F)F	?	?	i	2.24µM
COc1ccccc1[C@@H]1CN(C(=O)c2ccc3n[nH]nc3c2)C[C@H]1C(=O)O	i	i	i	i
Cc1ccccc1CC1(CO)CCCN(c2ccc(-c3nccn3C)nn2)C1 (stereo not drawn)	32µM	?	?	i
CC(=O)Nc1cc(-c2cn(C)c(=O)n3cc(COc4ccc(Cl)cc4)nc23)ccn1	i	i	i	i
CCc1ncc2c(N3CC4CCC(C3)N4CC(F)(F)F)nc3ccccc3n12	40µM	?	nt	nt

High-throughput results: PubChem BioAssay, National Center for Advancing Translational Sciences (NCATS)
